Test systems include SR leukemia; RPMI-8226 leukemia; OVCAR-8 ovarian; OVCAR-5 ovarian; OVCAR-4 ovarian; SK-OV-3 ovarian; IGROV1 ovarian; OVCAR-3 ovarian; HS 578T breast; NCI/ADR-RES ovarian; MDA-MB-435 melanoma; SW-620 colon; MCF7 breast; HCT-116 colon; HCC-2998 colon; KM12 colon; BT-549 breast; T-47D breast.
Holding throughout (assay): NCI-60 one-dose screen, 48 h (100 = growth as untreated, 0 = no growth, -100 = all killed)
What all share (details): 10 µM unless noted

Compounds without any hit were thinned out: in the full panel of roughly 83,000, 20% have a hit.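 Results are percent growth after 48 hours of single-concentration exposure. 100 means growth as in untreated cells, lower positive values show inhibition; negative values down to -100 show cell death.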 Values without a mark were called inactive. The source made the active and inactive calls. How the source made its calls: active means growth percent below 10; inactive means the rest.

On to `CCCCCCCCCC(=O)Oc1ccc(/C(=C(/C)c2ccccc2)c2ccc(OCCN3CCCC3)cc2)cc1`, for which the growth in the experiment with SR leukemia is -25.7% (active); with RPMI-8226 leukemia, -21.8% (active); with OVCAR-8 ovarian, 54.5%; with OVCAR-5 ovarian, 54.4%; in the experiment with OVCAR-4 ovarian it was 32.6%; in the experiment on SK-OV-3 ovarian, 33.9%. Further, the growth in the experiment on IGROV1 ovarian was 44.6%; in the experiment with OVCAR-3 ovarian, 42.9%; with HS 578T breast it was 11.9%; in the experiment with NCI/ADR-RES ovarian, 28%; in the experiment with MDA-MB-435 melanoma, -59% (active); in the experiment on SW-620 colon it was -21.9% (active). In addition, the growth is -14.1% (active) with MCF7 breast, 15.8% in the experiment with HCT-116 colon, -11.2% (active) with HCC-2998 colon and 15.2% in the experiment on KM12 colon.
On to `O=C1c2cccnc2C(=O)c2c1c(C(=O)OCCN1CCOCC1)c1ccccn21`, for which the growth with SR leukemia is -10.1% (active); in the experiment with RPMI-8226 leukemia it was 10.1%; with OVCAR-8 ovarian it was 9.13% (active); in the experiment on OVCAR-5 ovarian, -9.33% (active); in the experiment with OVCAR-4 ovarian, 24.2%; in the experiment with SK-OV-3 ovarian it was -0.946% (active). Moreover, the growth with IGROV1 ovarian was 1.32% (active); in the experiment with HS 578T breast, 30.3%; in the experiment on NCI/ADR-RES ovarian, 5.58% (active); in the experiment on BT-549 breast it was -13.3% (active); in the experiment on MDA-MB-435 melanoma it was -36% (active); in the experiment on SW-620 colon, 6.61% (active). The growth is -45.9% (active) in the experiment on MCF7 breast, -1.07% (active) in the experiment on HCT-116 colon, 10.7% in the experiment with HCC-2998 colon and 22.2% with KM12 colon.
Regarding `O=C1c2cc3c(cc2-c2c1c1cc(Cl)c(Cl)cc1c(=O)n2C[C@H](O)CO)OCO3`, the growth in the experiment on SR leukemia was -23.2% (active); in the experiment with RPMI-8226 leukemia, -8.53% (active); in the experiment with OVCAR-8 ovarian it was -20.2% (active); in the experiment on OVCAR-5 ovarian, -23% (active); in the experiment with OVCAR-4 ovarian, -51.8% (active); in the experiment with SK-OV-3 ovarian, -54% (active). The growth was -2.45% (active) in the experiment on IGROV1 ovarian; 33% in the experiment on HS 578T breast; -29.4% (active) in the experiment on NCI/ADR-RES ovarian; -20.2% (active) in the experiment with T-47D breast; -10.3% (active) in the experiment on BT-549 breast; -24.8% (active) with MDA-MB-435 melanoma. Moreover, the growth with SW-620 colon is 12.7%; in the experiment on MCF7 breast, -0.37% (active); in the experiment on HCT-116 colon, -25.4% (active); in the experiment with HCC-2998 colon it was -5.57% (active); with KM12 colon, -21% (active).
With `CCCCN(CCCC)CCC(C)(O)c1cc2ccccc2c2ccccc12` (centres undefined), the growth in the experiment with SR leukemia was 39.7%; in the experiment on RPMI-8226 leukemia it was 67.3%; in the experiment with OVCAR-8 ovarian, 92.6%; in the experiment on OVCAR-5 ovarian, 98.6%; with OVCAR-4 ovarian, 109%; in the experiment on SK-OV-3 ovarian, 99.9%. The growth is 6.06% (active) in the experiment with IGROV1 ovarian; 69% in the experiment on OVCAR-3 ovarian; 67.6% in the experiment on NCI/ADR-RES ovarian; 109% in the experiment with T-47D breast; 121% with BT-549 breast; 83.9% in the experiment with MDA-MB-435 melanoma. Also, the growth in the experiment with SW-620 colon was 69.5%; in the experiment on MCF7 breast, 96.5%; with HCT-116 colon it was 65.6%; in the experiment on HCC-2998 colon it was 80.3%; in the experiment with KM12 colon, 83.8%.
In the case of `S=c1[nH]nc(CSc2ncnc3c2c(-c2ccccc2)cn3-c2ccc(Cl)cc2)o1`, the growth is 105% in the experiment on SR leukemia; 98% with RPMI-8226 leukemia; 97.5% in the experiment on OVCAR-8 ovarian; 104% with OVCAR-5 ovarian; 95.4% with OVCAR-4 ovarian; 78.2% in the experiment on SK-OV-3 ovarian. Besides, the growth in the experiment on IGROV1 ovarian was 92.3%; in the experiment with HS 578T breast, 94.5%; with NCI/ADR-RES ovarian, 99.3%; in the experiment with T-47D breast, 90.6%; with BT-549 breast it was 107%; in the experiment with MDA-MB-435 melanoma it was 104%. Also, the growth in the experiment with SW-620 colon is 95.2%; in the experiment on MCF7 breast, 93.7%; in the experiment on HCT-116 colon, 93.8%; in the experiment on HCC-2998 colon it was 104%; with KM12 colon, 98.7%.
`CCN(CC)CCCC(C)NCCCNc1cccc2cccnc12` (centres undefined): the growth with SR leukemia was 91%; in the experiment with RPMI-8226 leukemia, 96.9%; in the experiment with OVCAR-8 ovarian, 91.9%; in the experiment on OVCAR-5 ovarian it was 125%; in the experiment on OVCAR-4 ovarian, 83.2%; in the experiment on SK-OV-3 ovarian it was 89.2%. Also, the growth in the experiment on OVCAR-3 ovarian is 89.8%; in the experiment with HS 578T breast, 105%; with NCI/ADR-RES ovarian, 92.3%; in the experiment on T-47D breast, 89.5%; in the experiment on BT-549 breast, 102%; in the experiment on MDA-MB-435 melanoma, 106%. For the same compound, the growth is 96.5% in the experiment with SW-620 colon, 95.9% in the experiment with MCF7 breast, 95.4% in the experiment with HCT-116 colon and 82.5% in the experiment on HCC-2998 colon.
As to `Cc1ccc(-c2nc(/C=N/Nc3cc(C)nc4ccc(Cl)cc34)c(C)o2)cc1`, the growth was 0.444% (active) in the experiment on SR leukemia; -48.6% (active) in the experiment with RPMI-8226 leukemia; -88.6% (active) in the experiment on OVCAR-8 ovarian; -65.4% (active) with OVCAR-5 ovarian; -90.8% (active) in the experiment with OVCAR-4 ovarian; 96.3% in the experiment with SK-OV-3 ovarian. Moreover, the growth in the experiment on IGROV1 ovarian was -69.7% (active); in the experiment with HS 578T breast, -42.8% (active); in the experiment with NCI/ADR-RES ovarian it was -37.7% (active); in the experiment on T-47D breast, -74.4% (active); with BT-549 breast, 97%; in the experiment on MDA-MB-435 melanoma it was -95.6% (active). Besides, the growth in the experiment on SW-620 colon was -70.2% (active); in the experiment on MCF7 breast, -84.4% (active); with HCT-116 colon, -54.3% (active); in the experiment with HCC-2998 colon, -53.3% (active); in the experiment on KM12 colon, -58.3% (active).
As for `COc1ccc(C(=O)c2sc3nc(-c4ccccc4OC)ccc3c2N)cc1OC`, the growth in the experiment with SR leukemia was 21.6%; in the experiment on RPMI-8226 leukemia, 19.7%; in the experiment on OVCAR-8 ovarian, 43.2%; in the experiment on OVCAR-5 ovarian, 89.8%; in the experiment with OVCAR-4 ovarian, 61.5%; in the experiment on SK-OV-3 ovarian, 107%. The growth was 57.5% in the experiment with IGROV1 ovarian; 55.6% in the experiment with HS 578T breast; 33.1% in the experiment on NCI/ADR-RES ovarian; 26.4% in the experiment on T-47D breast; 20.9% with BT-549 breast; 31.7% in the experiment with MDA-MB-435 melanoma. Besides, the growth is 73.6% in the experiment on SW-620 colon, 62.1% with MCF7 breast, 39.3% with HCT-116 colon and 46.1% with KM12 colon.
With `C/C(Cc1ccc(Cl)cc1)=C(\c1ccc(OCCN2CCCCCC2)cc1)c1ccc(OC(=O)C2CCCCC2)cc1`, the growth was -0.529% (active) in the experiment with SR leukemia; 37.2% in the experiment on RPMI-8226 leukemia; 66.2% with OVCAR-8 ovarian; 73.4% in the experiment with OVCAR-5 ovarian; 80.6% in the experiment on OVCAR-4 ovarian; 88.1% in the experiment with SK-OV-3 ovarian. The growth in the experiment on IGROV1 ovarian is 46.8%; in the experiment on HS 578T breast, 56.3%; in the experiment with NCI/ADR-RES ovarian, 70.4%; with T-47D breast, 49.1%; in the experiment with BT-549 breast it was 86.6%; with MDA-MB-435 melanoma, 58.7%. The growth is 56.9% with SW-620 colon; 29.6% in the experiment with MCF7 breast; 44% with HCT-116 colon; 10.4% in the experiment with HCC-2998 colon; 53.1% in the experiment with KM12 colon.

The values are drawn from PubChem BioAssay (NCI).
